Reference: PubChem BioAssay AID1159580 (chemical genetic matrix, 2015)
The campaign covered roughly 5,500 compounds. About 2,000 (36%) were called active. Inconclusive results (about 18%) are left out. No stated cut-off is given here; in the data, active means normalized growth mostly below about 0.91 (no sharp cut-off); inconclusive means no clear call, values can overlap the other calls; inactive means mostly above about 0.92. The list shows a part of the results.

Assay: chemical genetic growth profiling, strain panel (AID 1159580);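 further: tested at 20 µM; growth read once vehicle control cultures reached saturation at 30 °C; 1 = growth at the plate median or of vehicle wells; lower values mean less growth of the strain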
Conditions: growth OD

Measured: normalized growth

CO[C@]12C[C@@H](COC(=O)c3cncc(Br)c3)CN(C)[C@@H]1Cc1cn(C)c3cccc2c13
active: S. cerevisiae deletion strains, locus YLR039C, strain RIC1, hits give low values 1.34 [resistant] | S. cerevisiae deletion strains, locus YLR262C, strain YPT6, hits give low values 1.45 [resistant]
inactive: S. cerevisiae deletion strains, locus YJR075W, strain HOC1, hits give low values 0.994 | S. cerevisiae deletion strains, locus YKL009W, strain mrt4, hits give low values 0.968 | S. cerevisiae deletion strains, locus YKL068W, hits give low values 0.997 | S. cerevisiae deletion strains, locus YKL085W, strain MDH1 (second series), hits give low values 0.995 | S. cerevisiae deletion strains, locus YKL085W, strain MDH1, hits give low values 0.995 | S. cerevisiae deletion strains, locus YKL160W, strain elf1, hits give low values 0.984 | S. cerevisiae deletion strains, locus YKL190W, strain CNB1, hits give low values 0.999 | S. cerevisiae deletion strains, locus YKR001C, strain vps1, hits give low values 1.02 | S. cerevisiae deletion strains, locus YKR026C, strain gcn3, hits give low values 1.03 | S. cerevisiae deletion strains, locus YKR091W, strain srl3, hits give low values 0.981 | S. cerevisiae deletion strains, locus YLL001W, strain dnm1, hits give low values 0.965 | S. cerevisiae deletion strains, locus YLL026W, hits give low values 0.989 | S. cerevisiae deletion strains, locus YLL041C, strain sdh2, hits give low values 0.998 | S. cerevisiae deletion strains, locus YLR027C, strain aat2, hits give low values 0.964 | S. cerevisiae deletion strains, locus YLR058C, strain SHM2, hits give low values 1 | S. cerevisiae deletion strains, locus YLR102C, strain apc9, hits give low values 1.01 | S. cerevisiae deletion strains, locus YLR113W, strain HOG1, hits give low values 0.954 | S. cerevisiae deletion strains, locus YLR221C, strain rsa3, hits give low values 0.973 | S. cerevisiae deletion strains, locus YLR258W, strain gsy2, hits give low values 0.997 | S. cerevisiae deletion strains, locus YLR262C, strain YPT6 (second series), hits give low values 1.07 | S. cerevisiae deletion strains, locus YLR268W, strain sec22, hits give low values 1.01 | S. cerevisiae deletion strains, locus YLR320W, strain mms22, hits give low values 0.983 | S. cerevisiae deletion strains, locus YLR330W, strain CHS5, hits give low values 1.01 | S. cerevisiae deletion strains, locus YLR342W, strain FKS1 (second series), hits give low values 0.968 | S. cerevisiae deletion strains, locus YLR342W, strain FKS1, hits give low values 0.975 | S. cerevisiae deletion strains, locus YLR357W, strain rsc2, hits give low values 0.969 | S. cerevisiae deletion strains, locus YLR370C, strain arc18, hits give low values 0.985 | S. cerevisiae deletion strains, locus YLR371W, strain rom2, hits give low values 1.01 | S. cerevisiae deletion strains, locus YLR384C, strain iki3, hits give low values 0.991 | S. cerevisiae deletion strains, locus YLR418C, strain cdc73, hits give low values 1.03 | S. cerevisiae deletion strains, locus YML016C, strain PPZ1, hits give low values 1.01 | S. cerevisiae deletion strains, locus YML032C, strain rad52, hits give low values 1.01 | S. cerevisiae deletion strains, locus YML120C, strain ndi1, hits give low values 0.993 | S. cerevisiae deletion strains, locus YML124C, strain tub3, hits give low values 1.01 | S. cerevisiae deletion strains, locus YMR058W, strain fet3, hits give low values 0.992 | S. cerevisiae deletion strains, locus YMR078C, strain ctf18, hits give low values 1 | S. cerevisiae deletion strains, locus YMR125W, strain sto1, hits give low values 0.977 | S. cerevisiae deletion strains, locus YMR129W, hits give low values 0.977 | S. cerevisiae deletion strains, locus YMR205C, strain PFK2, hits give low values 0.977 | S. cerevisiae deletion strains, locus YMR223W, strain ubp8, hits give low values 0.984 | S. cerevisiae deletion strains, locus YMR231W, strain pep5, hits give low values 0.997 | S. cerevisiae deletion strains, locus YMR263W, strain SAP30, hits give low values 0.997 | S. cerevisiae deletion strains, locus YMR307W, strain GAS1, hits give low values 1.08 | S. cerevisiae deletion strains, locus YNL067W, strain RPL9B, hits give low values 0.985 | S. cerevisiae deletion strains, locus YNL071W, strain lat1, hits give low values 0.944 | S. cerevisiae deletion strains, locus YNL128W, strain TEP1, hits give low values 1.01 | S. cerevisiae deletion strains, locus YNL153C, strain GIM3, hits give low values 0.99 | S. cerevisiae deletion strains, locus YNL183C, strain NPR1, hits give low values 0.912 | S. cerevisiae deletion strains, locus YNL209W, strain ssb2, hits give low values 0.996 | S. cerevisiae deletion strains, locus YNL233W, strain BNI4, hits give low values 0.997 | S. cerevisiae deletion strains, locus YNL248C, strain rpa49, hits give low values 0.934 | S. cerevisiae deletion strains, locus YNL250W, strain rad50, hits give low values 1 | S. cerevisiae deletion strains, locus YNL271C, strain bni1, hits give low values 1.01 | S. cerevisiae deletion strains, locus YNL298W, strain CLA4, hits give low values 1.01 | S. cerevisiae deletion strains, locus YNL307C, strain MCK1, hits give low values 0.975 | S. cerevisiae deletion strains, locus YNL322C, strain KRE1 (second series), hits give low values 0.985 | S. cerevisiae deletion strains, locus YNL322C, strain KRE1, hits give low values 1 | S. cerevisiae deletion strains, locus YNR049C, strain mso1, hits give low values 0.993 | S. cerevisiae deletion strains, locus YNR052C, strain pop2, hits give low values 1 | S. cerevisiae deletion strains, locus YOL006C, strain TOP1, hits give low values 1.06 | S. cerevisiae deletion strains, locus YOL012C, strain htz1 1.03 | S. cerevisiae deletion strains, locus YOL147C, strain pex11, hits give low values 1.01 | S. cerevisiae deletion strains, locus YOR001W, strain rrp6, hits give low values 0.972 | S. cerevisiae deletion strains, locus YOR061W, strain CKA2, hits give low values 1 | S. cerevisiae deletion strains, locus YOR069W, strain VPS5, hits give low values 1 | S. cerevisiae deletion strains, locus YOR070C, strain gyp1, hits give low values 0.994 | S. cerevisiae deletion strains, locus YOR080W, strain dia2, hits give low values 0.983 | S. cerevisiae deletion strains, locus YOR083W, strain WHI5, hits give low values 0.978 | S. cerevisiae deletion strains, locus YOR106W, strain vam3, hits give low values 0.968 | S. cerevisiae deletion strains, locus YOR136W, strain idh2, hits give low values 0.992 | S. cerevisiae deletion strains, locus YOR144C, strain elg1, hits give low values 1.01 | S. cerevisiae deletion strains, locus YOR184W, strain ser1, hits give low values 0.988 | S. cerevisiae deletion strains, locus YOR231W, strain MKK1, hits give low values 0.983 | S. cerevisiae deletion strains, locus YOR265W, strain rbl2, hits give low values 0.987 | S. cerevisiae deletion strains, locus YOR270C, strain vph1, hits give low values 1.01 | S. cerevisiae deletion strains, locus YOR290C, strain snf2, hits give low values 0.982 | S. cerevisiae deletion strains, locus YOR316C, strain cot1, hits give low values 1 | S. cerevisiae deletion strains, locus YPL051W, strain arl3, hits give low values 0.97 | S. cerevisiae deletion strains, locus YPL055C, strain LGE1, hits give low values 0.977 | S. cerevisiae deletion strains, locus YPL078C, strain atp4, hits give low values 0.975 | S. cerevisiae deletion strains, locus YPL106C, strain sse1, hits give low values 1.01 | S. cerevisiae deletion strains, locus YPL240C, strain hsp82, hits give low values 1.02 | S. cerevisiae deletion strains, locus YPL241C, strain CIN2, hits give low values 0.999 | S. cerevisiae deletion strains, locus YPL256C, strain CLN2, hits give low values 0.972 | S. cerevisiae deletion strains, locus YPR119W, strain clb2, hits give low values 1.01 | S. cerevisiae deletion strains, locus YPR141C, strain kar3, hits give low values 1.01 | S. cerevisiae deletion strains, locus YPR163C, strain tif3, hits give low values 1.02 | S. cerevisiae deletion strains, locus YPR167C, strain met16, hits give low values 1.01 | S. cerevisiae deletion strains, strain wtn01, hits give low values 1.02 | S. cerevisiae strains, strain wild type, hits give low values 0.993
